PubChem BioAssay (NCI)
Where “and” joins values, the source holds several entries; their conditions need not be identical. Equal values may be shown once. Compounds without any hit were thinned out: in the full panel of roughly 79,000, 15% have a hit. Calls of active or inactive are those of the source. Rule as the data show it: active = growth inhibition above about 70%; inactive = the rest.

What was measured:
[1] = NCI Yeast Anticancer Drug Screen. Data for the mlh1 strain (AID 171);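 also: 0% = growth of vehicle-treated control cultures of the same strain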; conditions: S. cerevisiae mlh1 strain growth inhibition, active compounds read high
Method in brief: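 A yeast strain with a defined genetic lesion serves as the test organism. Cultures receive compound or vehicle, and growth is measured.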

[2] = NCI Yeast Anticancer Drug Screen. Data for the sgs1 strain (AID 173);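 also: 0% = growth of vehicle-only control cultures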; conditions: S. cerevisiae sgs1 mutant, active compounds read high
Method in brief: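 A genetically defined yeast mutant is incubated with the test compound, and its growth is compared to that of the same strain given vehicle.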

[3] = NCI Yeast Anticancer Drug Screen. Data for the mlh1 rad18 strain (AID 175); conditions: S. cerevisiae mlh1 rad18 strain growth inhibition, active compounds read high
Method in brief: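 Steps: expose repair-defective yeast to compound; measure growth; express inhibition against vehicle-treated controls.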

[4] = NCI Yeast Anticancer Drug Screen. Data for the rad18 strain (AID 177); conditions: S. cerevisiae rad18 mutant growth inhibition, active compounds read high
Method in brief: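 Measured value is growth inhibition of a yeast strain bearing a DNA repair alteration, referenced to vehicle-treated cells.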

[5] = NCI Yeast Anticancer Drug Screen. Data for the rad52 strain (AID 147);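 also: 0% = growth of vehicle-treated control cultures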; conditions: S. cerevisiae rad52 mutant growth inhibition, active compounds read high
Method in brief: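 Here a repair-compromised yeast strain receives each compound; its growth is then quantified and normalised to vehicle-only controls.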

[6] = NCI Yeast Anticancer Drug Screen. Data for the wt1 strain (AID 149);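 also: 0% = growth of vehicle-treated wt1 cultures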; conditions: S. cerevisiae wt1 strain (SPY 50644) growth inhibition, active compounds read high
Method in brief: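 wt1 yeast, compound-treated; % growth inhibition vs vehicle control.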

[7] = NCI Yeast Anticancer Drug Screen. Data for the rad50EPP+ strain (AID 151);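 also: 0% = growth of vehicle-treated control cultures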; conditions: S. cerevisiae rad50 mutant strain, active compounds read high
Method in brief: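 Read-out is yeast growth inhibition relative to vehicle; cells used were the rad50EPP+ strain.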

[8] = NCI Yeast Anticancer Drug Screen. Data for the rad50 strain (AID 155);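 also: 0% = growth of vehicle-only cultures of the same strain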; conditions: S. cerevisiae rad50 strain growth inhibition, active compounds read high
Method in brief: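 Genetically altered yeast (DNA repair pathway); compound treatment; growth inhibition vs vehicle ctrl.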

[9] = NCI Yeast Anticancer Drug Screen. Data for the mec2-1 strain (AID 157); conditions: S. cerevisiae mec2-1 strain, active compounds read high
Method in brief: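 Using mec2-1 yeast: add compound, measure growth, express inhibition versus vehicle-treated cultures.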

[10] = NCI Yeast Anticancer Drug Screen. Data for the rad14 strain (AID 159);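 also: 0% = growth of vehicle-treated control cultures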; conditions: S. cerevisiae rad14 strain growth inhibition, active compounds read high
Method in brief: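 Test compounds were applied to a repair-deficient yeast strain. Its growth was then compared with that of cultures given vehicle alone, and inhibition was expressed relative to those controls.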

[11] = NCI Yeast Anticancer Drug Screen. Data for the sgs1 mgt1 strain (AID 161);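 also: 0% = growth of cultures given vehicle only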; conditions: S. cerevisiae sgs1 mgt1 strain, active compounds read high
Method in brief: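 This yeast growth screen uses a strain with defined DNA-repair lesions; compound-treated growth is compared with vehicle-treated growth.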

[12] = NCI Yeast Anticancer Drug Screen. Data for the CLN2oe strain (AID 163);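 also: 0% = growth of vehicle-only control cultures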; conditions: S. cerevisiae CLN2oe strain, active compounds read high
Method in brief: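 Whole-cell yeast growth assay. A strain engineered for altered cell-cycle control received compound, and inhibition relative to vehicle-treated cultures was recorded.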

[13] = NCI Yeast Anticancer Drug Screen. Data for the cln2 rad14 strain (AID 165);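 also: 0% = growth equal to vehicle treated cultures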; conditions: S. cerevisiae cln2 rad14 strain, active compounds read high
Method in brief: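 Yeast strain cln2 rad14, bearing defects in cell cycle control and DNA repair, serves as the test system; values reflect growth inhibition compared with vehicle.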

[14] = NCI Yeast Anticancer Drug Screen. Data for the bub3 strain (AID 167); conditions: S. cerevisiae bub3 mutant strain, active compounds read high
Method in brief: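 Yeast carrying a defined mutation is treated with each compound, and growth is compared with that of vehicle-exposed cells to give inhibition.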

[15] = NCI Yeast Anticancer Drug Screen. Data for the wt2 strain (AID 169);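 also: 0% = growth of vehicle-treated yeast cultures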; conditions: S. cerevisiae wt2 strain growth inhibition, active compounds read high
Method in brief: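 Treated yeast vs. vehicle-treated yeast: growth inhibition determined.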

[16] = at 5.0 µM (retest, dose inferred, filed as 0.5)
[17] = at 50.0 µM (retest, dose inferred, filed as 5.0)

Measured: growth inhibition

Clc1c(Cl)c(Cl)c2c(nnn2C2CCCO2)c1Cl (centres undefined)
active: [1]; at 100.0 µM 85% | [2]; at 100.0 µM 83% | [3]; at 50.0 µM 83.8%
inactive: [1]; at 1.2 µM -5% | [1]; at 3.7 µM -2% | [1]; at 11.0 µM 4% | [1]; at 33.0 µM 30% | [2]; at 1.2 µM -30% | [2]; at 3.7 µM -13% | [2]; at 11.0 µM -1% | [2]; at 33.0 µM 12% | [3]; [16] 7% | [3]; [17] 45% | [4]; at 1.2 µM -15% | [4]; at 3.7 µM -4% | [4]; at 11.0 µM 2% | [4]; at 33.0 µM 14% | [4]; at 100.0 µM 54%

CC1OC(OC2CCCc3c(O)c4c(c(O)c32)C(=O)c2ccccc2C4=O)CC(N)C1O (centres undefined)
active: [5]; at 11.0 µM 94% | [5]; at 33.0 µM 98% | [5]; at 100.0 µM 99% | [6]; at 33.0 µM 92% | [6]; at 100.0 µM 99% | [7]; at 11.0 µM 73% | [7]; at 33.0 µM 97% | [7]; at 100.0 µM 98% | [8]; at 11.0 µM 95% | [8]; at 33.0 µM 99% | [8]; [17] 98% | [8]; at 50.0 µM 80.7% | [8]; at 100.0 µM 98% | [9]; at 33.0 µM 82% | [9]; [17] 99% | [9]; at 100.0 µM 99% | [10]; at 33.0 µM 99% | [10]; at 100.0 µM 99% | [11]; [17] 98% | [11]; at 50.0 µM 70.5% | [12]; at 33.0 µM 84% | [12]; at 100.0 µM 98% | [13]; [17] 98% | [14]; at 33.0 µM 89% | [14]; [17] 98% | [14]; at 100.0 µM 98% | [15]; at 33.0 µM 97% | [15]; at 100.0 µM 99% | [1]; at 33.0 µM 94% | [1]; at 100.0 µM 99% | [2]; at 33.0 µM 97% | [2]; at 100.0 µM 99% | [3]; [17] 99% | [4]; at 33.0 µM 90% | [4]; at 100.0 µM 99%
inactive: [5]; at 1.2 µM 3% | [5]; at 3.7 µM 46% | [6]; at 1.2 µM 1% | [6]; at 3.7 µM 12% | [6]; at 11.0 µM 35% | [7]; at 1.2 µM 10% | [7]; at 3.7 µM 30% | [8]; at 1.2 µM -49% | [8]; at 3.7 µM 41% | [8]; [16] 60% | [9]; at 1.2 µM 0% | [9]; at 3.7 µM -2% | [9]; [16] 8% | [9]; at 11.0 µM 4% | [9]; at 50.0 µM 53% | [10]; at 1.2 µM 2% | [10]; at 3.7 µM 12% | [10]; at 11.0 µM 55% | [11]; [16] 14% | [12]; at 1.2 µM 2% | [12]; at 3.7 µM -1% | [12]; at 11.0 µM 2% | [13]; [16] -3% | [13]; at 50.0 µM 43.9% | [14]; at 1.2 µM -4% | [14]; at 3.7 µM -5% | [14]; [16] 2% | [14]; at 11.0 µM -7% | [14]; at 50.0 µM 52.8% | [15]; at 1.2 µM 4% | [15]; at 3.7 µM 9% | [15]; at 11.0 µM 61% | [1]; at 1.2 µM -11% | [1]; at 3.7 µM -6% | [1]; at 11.0 µM 16% | [2]; at 1.2 µM -12% | [2]; at 3.7 µM -7% | [2]; at 11.0 µM 34% | [3]; [16] 12% | [3]; at 50.0 µM 66.2% | [4]; at 1.2 µM -8% | [4]; at 3.7 µM 0% | [4]; at 11.0 µM 8%

O=Nn1c2ccccc2c2ccccc21
active: [7]; at 100.0 µM 79% | [8]; at 100.0 µM 83% | [10]; at 100.0 µM 92% | [14]; [17] 95% | [1]; at 100.0 µM 93% | [4]; at 100.0 µM 86%
inactive: [5]; at 1.2 µM -15% | [5]; at 3.7 µM -18% | [5]; at 11.0 µM -22% | [5]; at 33.0 µM 5% | [5]; at 100.0 µM 68% | [6]; at 1.2 µM 2% | [6]; at 3.7 µM 21% | [6]; at 11.0 µM 7% | [6]; at 33.0 µM 9% | [6]; at 100.0 µM 60% | [7]; at 1.2 µM 0% | [7]; at 3.7 µM 18% | [7]; at 11.0 µM 9% | [7]; at 33.0 µM 50% | [8]; at 1.2 µM 12% | [8]; at 3.7 µM -1% | [8]; [16] -13% | [8]; at 11.0 µM -3% | [8]; at 33.0 µM 23% | [8]; [17] 13% | [8]; at 50.0 µM 27.5% and 25.4% | [9]; at 1.2 µM -17% | [9]; at 3.7 µM 2% | [9]; [16] -1% | [9]; at 11.0 µM 1% | [9]; at 33.0 µM 21% | [9]; [17] 9% | [9]; at 50.0 µM 16.7% and 11.6% | [9]; at 100.0 µM 65% | [10]; at 1.2 µM 10% | [10]; at 3.7 µM 6% | [10]; at 11.0 µM 11% | [10]; at 33.0 µM 49% | [11]; [16] 2% | [11]; [17] -10% | [11]; at 50.0 µM 5.25% and 16.6% | [12]; at 1.2 µM 11% | [12]; at 3.7 µM 4% | [12]; at 11.0 µM 11% | [12]; at 33.0 µM 2% | [12]; at 100.0 µM 65% | [13]; [16] 5% | [13]; [17] 67% | [13]; at 50.0 µM 3.15% and 40.1% | [14]; at 1.2 µM -7% | [14]; at 3.7 µM -9% | [14]; [16] -28% | [14]; at 11.0 µM -14% | [14]; at 33.0 µM -3% | [14]; at 50.0 µM 1.5% and 66% | [14]; at 100.0 µM 59% | [15]; at 1.2 µM -46% | [15]; at 3.7 µM -34% | [15]; at 11.0 µM -28% | [15]; at 33.0 µM -15% | [15]; at 100.0 µM 62% | [1]; at 1.2 µM 27% | [1]; at 3.7 µM 27% | [1]; at 11.0 µM 19% | [1]; at 33.0 µM 56% | [2]; at 1.2 µM -3% | [2]; at 3.7 µM 5% | [2]; at 11.0 µM 10% | [2]; at 33.0 µM 7% | [2]; at 100.0 µM 66% | [3]; [16] -16% | [3]; [17] 16% | [3]; at 50.0 µM 21.5% and 15.5% | [4]; at 1.2 µM 9% | [4]; at 3.7 µM 7% | [4]; at 11.0 µM -9% | [4]; at 33.0 µM 24%
